From PubChem BioAssay AID540317 (National Center for Advancing Translational Sciences (NCATS), 2011) come the findings set out here.

Among all 390,000 compounds or so, about 2,200 (0.56%) were called active. Where a call stands in place of a potency, no number is given. Not shown: some 3% with an inconclusive outcome. The call rests on the fitted dose curve; in most records, active means well fitted inhibition curve with a large enough effect; inconclusive means small, poorly fitted or top-dose-only effect; inactive means no such curve, though single readings can be large or run the other way. Many of the other results were omitted from the sample, so actives are more common in it than they were.
Potency means the concentration at half of the fitted maximal effect.

This assay deals with Chromobox protein homolog 1 (Homo sapiens) (UniProt P83916). As to the kind of experiment: HTS for Inhibitors of HP1-beta Chromodomain Interactions with Methylated Histone Tails. Further: nearly all actives have a fitted effect of over 70% in size. The note with it: AlphaScreen HP1-beta / biotin-H3K9me3 peptide binding; series mostly up to 114 µM. The method, boiled down: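 HP1-beta protein (50 nM final) preincubated 30 min at room temperature with biotinylated H3(1-18)K9me3 peptide (50 nM) in PBS pH 7.4, 0.01% Tween-20, then compound added for 30 min. AlphaScreen streptavidin donor/nickel chelate acceptor beads (10 ug/mL final), 30 min dark, luminescence read.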
Sequence of Chromobox protein homolog 1 (Homo sapiens) (P83916 whole entry, looked up): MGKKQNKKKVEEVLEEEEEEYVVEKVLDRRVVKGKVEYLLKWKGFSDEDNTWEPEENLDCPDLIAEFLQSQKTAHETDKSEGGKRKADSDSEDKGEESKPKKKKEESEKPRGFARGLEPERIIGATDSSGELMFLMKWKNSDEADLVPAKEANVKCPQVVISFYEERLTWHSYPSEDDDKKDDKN
Background: In Alpha technology, singlet oxygen from a donor bead excites a nearby acceptor bead.
`Cc1ccccc1CNC(=O)c1cccc(NC(=O)c2nsc3ccccc23)c1`: the Potency result is “inactive”.

Regarding `O=[N+]([O-])c1ccc(Oc2ccc(F)cc2Br)c2ccncc12`, the Potency was 50.1 µM (active).

`COc1ccc(N2CCC(CNC(=S)Nc3c(C)cccc3C)C2)cc1` (centres undefined): the Potency was 20 µM (active).

Take `CCCN1CCC(=O)N(C(CSc2ccc(OC)cc2)Cc2ccccc2)CC1` (centres undefined): the Potency result is “inactive”.

As to `COc1ccc(C2/C=C\CN(C(=O)c3ccc(C)cc3)C(Cc3ccccc3)C(=O)N2Cc2ccc(F)cc2)cc1` (centres undefined), the Potency result was “inactive”.

On to `CCCCSc1ncnc2c1sc1nc(N3CCOCC3)c3c(c12)CCCC3`, for which the Potency result is “inactive”.

`COc1cc(/C=C/C(=O)O)cc(S(=O)(=O)Nc2ccccc2C(=O)NCCc2ccccc2)c1OC`: the Potency entry is “inactive”.

As to `COC(=O)c1ccccc1NS(=O)(=O)c1ccc2c(c1)CCCN2C(C)=O`, the Potency entry is “inactive”.

`CCN1/C(=C/C(=S)Nc2ccccc2)Sc2ccccc21`: the Potency is 50.1 µM (active).

For the compound `COc1cccc(CNC(=O)Cn2c(=O)c3cccn3c3ccc(F)cc32)c1OC`, the Potency entry is “inactive”.

Take `COc1ccc(-c2nn3c(-c4ccc(OC)cc4)nnc3c3ccccc23)cc1`: the Potency entry is “inactive”.

With `COC(=O)c1ccc2c(c1)N(CC(=O)Nc1ccc(C)c(C)c1)C(=O)c1ccccc1S2`, the Potency result was “inactive”.

Regarding `Cc1noc(C)c1S(=O)(=O)Nc1ccc(C(=O)N2CCN(c3ccc(F)cc3)CC2)cc1`, the Potency result was “inactive”.

In the case of `COc1ccc(NC(=O)CSc2nc3ncccc3[nH]2)c(OC)c1`, the Potency result is “inactive”.

On to `O=C(CNS(=O)(=O)c1cccs1)N1CCN(c2ccccc2Cl)CC1`, for which the Potency entry is “inactive”.

In the case of `Nc1ncc(S(=O)(=O)Nc2ccc(OC(F)(F)F)cc2)cn1`, the Potency result is “inactive”.

Turning to `CCOC(=O)c1c(C)n(S(=O)(=O)c2ccc(C)cc2C)c2ccc(NS(=O)(=O)c3ccc(C)cc3C)cc12`, the Potency entry is “inactive”.

As for `Cc1cc(=O)n(C)c(=O)n1CCCNc1ccccc1`, the Potency was 56.2 µM (active).

Take `Cc1ccc(-c2nc3ccccn3c2Nc2ccc(F)cc2)o1`: the Potency entry was “inactive”.

`CC1CCN(C(=S)c2cccc(O)c2)CC1`: the Potency entry was “inactive”.

Consider `COc1ccc(S(=O)(=O)c2c(Nc3cccc(Cl)c3)sc(C(=O)c3ccccc3)c2N)cc1`, for which the Potency result was “inactive”.

In the case of `COc1ccc(/C=N/n2c(C)cc(C)cc2=O)cc1`, the Potency result is “inactive”.

Take `COc1ccc(Cn2ccn(Cc3cccc(OC)c3)c(=O)c2=O)cc1`: the Potency result is “inactive”.

On to `CSc1nc(-c2ccccc2Cl)nc2c1Cc1c(CO)cnc(C)c1O2`, for which the Potency result was “inactive”.
